Test results: PubChem BioAssay AID1159580 (chemical genetic matrix, 2015)
Where “and” joins values, the source holds several entries; their conditions need not be identical. Equal entries are not always repeated. Screen size: about 5,500 compounds; about 2,000 (36%) were called active. Not shown: some 18% with an inconclusive outcome. No stated cut-off is given here; in the data, active means normalized growth mostly below about 0.91 (no sharp cut-off); inconclusive means no clear call, values can overlap the other calls; inactive means mostly above about 0.92. The list shows a part of the results.

Test: chemical genetic growth profiling, strain panel (AID 1159580);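 further: tested at 20 µM; growth read once vehicle control cultures reached saturation at 30 °C; 1 = growth at the plate median or of vehicle wells; lower values mean less growth of the strain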
Conditions: S. cerevisiae deletion strains, growth OD

Measured: normalized growth

OCCN1C[C@@H](O)[C@@H](O)C(O)C1CO (stereo partly specified)
inactive: locus YAL013W, strain DEP1, hits give low values 1.02 | locus YAL021C, strain ccr4, hits give low values 0.993 | locus YAL026C, strain drs2, hits give low values 1.02 | locus YAL030W, strain snc1, hits give low values 0.999 | locus YBL061C, strain skt5, hits give low values 1.01 | locus YBR009C, strain hhf1, hits give low values 1 | locus YBR021W, strain FUR4, hits give low values 1.01 | locus YBR023C, strain chs3, hits give low values 1 | locus YBR171W, strain sec66, hits give low values 1.01 | locus YBR229C, strain ROT2, hits give low values 1.02 | locus YBR231C, strain swc5, hits give low values 1.01 | locus YBR279W, strain paf1, hits give low values 1.01 | locus YCL011C, strain gbp2, hits give low values 0.996 | locus YCL016C, strain dcc1, hits give low values 0.993 | locus YCL029C, strain bik1, hits give low values 1 | locus YCL069W, strain vba3, hits give low values 0.991 | locus YCR088W, strain abp1, hits give low values 0.997 | locus YDL005C, strain med2, hits give low values 1.01 | locus YDL035C, strain GPR1, hits give low values 1.01 | locus YDL040C, strain nat1, hits give low values 1 | locus YDL074C, strain BRE1, hits give low values 1.03 | locus YDL101C, strain DUN1, hits give low values 1.01 | locus YDL134C, strain PPH21, hits give low values 1.02 | locus YDL185W, strain tfp1, hits give low values 0.994 | locus YDL192W, strain arf1, hits give low values 1 | locus YDR001C, strain nth1, hits give low values 1 | locus YDR069C, strain doa4, hits give low values 1.01 | locus YDR101C, strain arx1, hits give low values 1.01 | locus YDR137W, strain rgp1, hits give low values 1.01 | locus YDR150W, strain NUM1, hits give low values 1.02 | locus YDR159W, strain sac3, hits give low values 1.01 | locus YDR162C, strain NBP2, hits give low values 1.01 | locus YDR195W, strain ref2 0.992 | locus YDR297W, strain sur2, hits give low values 1.01 | locus YDR318W, strain mcm21, hits give low values 1 | locus YDR334W, strain swr1, hits give low values 1.01 | locus YDR335W, strain msn5, hits give low values 0.992 | locus YDR388W, hits give low values 1 | locus YDR392W, strain spt3, hits give low values 0.989 | locus YDR502C, strain sam2, hits give low values 1 | locus YEL003W, strain gim4, hits give low values 1.01 | locus YEL037C, strain rad23, hits give low values 1 | locus YEL061C, strain CIN8 (second series), hits give low values 0.989 | locus YEL061C, strain CIN8, hits give low values 1.02 | locus YER015W, strain faa2, hits give low values 1.01 | locus YER016W, strain bim1, hits give low values 0.983 | locus YER110C, hits give low values 0.993 | locus YER111C, strain swi4, hits give low values 1.02 | locus YER155C, strain BEM2 (second series), hits give low values 1.01 | locus YER155C, strain BEM2, hits give low values 1.01 | locus YER167W, strain BCK2, hits give low values 1.02 | locus YFR010W, strain ubp6, hits give low values 1.01 | locus YGL078C, strain dbp3, hits give low values 1.01 | locus YGL086W, strain mad1, hits give low values 1 | locus YGL167C, strain pmr1, hits give low values 1.01 | locus YGL173C, strain kem1, hits give low values 1.02 | locus YGL227W, strain vid30, hits give low values 1.01 | locus YGL240W, strain doc1, hits give low values 1.01 | locus YGL248W, strain PDE1, hits give low values 1.01 | locus YGL253W, strain hxk2, hits give low values 1 | locus YGR078C, strain PAC10, hits give low values 1.04 | locus YGR135W, strain pre9, hits give low values 1 | locus YGR229C, strain SMI1, hits give low values 1.02 | locus YGR252W, strain gcn5, hits give low values 0.969 | locus YHR013C, strain ard1, hits give low values 0.988 | locus YHR027C, strain rpn1, hits give low values 1.01 | locus YHR030C, strain SLT2, hits give low values 1.02 and 1.01 | locus YHR079C, strain IRE1 (second series), hits give low values 1.01 | locus YHR079C, strain IRE1, hits give low values 1 | locus YHR094C, strain hxt1, hits give low values 1.01 | locus YHR129C, strain ARP1, hits give low values 1.01 | locus YHR142W, strain chs7, hits give low values 0.984 | locus YHR200W, strain rpn10, hits give low values 1 | locus YIL066C, strain RNR3, hits give low values 1.02 | locus YIL073C, strain SPO22, hits give low values 1.03 | locus YIL125W, strain kgd1, hits give low values 1 | locus YIR030C, strain dcg1, hits give low values 1.01 | locus YJL092W, strain hpr5, hits give low values 1 | locus YJL095W, strain BCK1 (second series), hits give low values 1.01 | locus YJL095W, strain BCK1, hits give low values 1.02 and 1.01 | locus YJL115W, strain asf1, hits give low values 1.02 | locus YJL129C, strain trk1, hits give low values 0.997 | locus YJL134W, strain LCB3, hits give low values 1.01 | locus YJL154C, strain vps35, hits give low values 0.994 | locus YJL164C, strain tpk1, hits give low values 0.996 | locus YJL166W, strain qcr8, hits give low values 1.01 | locus YJL168C, strain set2, hits give low values 1 | locus YJL187C, strain SWE1 (second series), hits give low values 1.02 | locus YJR043C, strain POL32, hits give low values 1 | locus YJR066W, strain TOR1, hits give low values 0.962 | locus YJR075W, strain HOC1, hits give low values 1.01
